Exocytosis inh: lytic granule exocytosis inhibition; TALL-104 LAMP-1 surface exposure, flow cytometry; cells stimulated with thapsigargin and PMA; inhibition, % at 10 µM; hit rate 0.66% among 360,000;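 active = inhibition above about 55%, limit read from the data; inconclusive = no clear call, values can overlap the other calls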
Myeloid diff 2: compounds promoting myeloid differentiation; hit rate 1% among 360,000; calls only at 10 µM; ER-HoxA9 myeloid progenitors, lysozyme-GFP differentiation, flow cytometry;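 active = normalized GFP-positive differentiation at or above the plate's own cutoff, the solvent-only control mean plus 3 SD; inconclusive = no clear call, values can overlap the other calls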;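 also: cells exposed to compound for four days before flow analysis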
GC-B act: GC-B (human) receptor activation | P20594 | HEK293-GC-B cells, CNP EC30, cGMP TR-FRET; 0% at EC30 CNP, 100% saturating CNP | activation, % at 10 µM | hit rate 0.11% among 370,000;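 active = activation at 10 µM reaching about 35% in either raw or pattern-adjusted values, limit read from the data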
Target sequence (P20594 whole entry, looked up): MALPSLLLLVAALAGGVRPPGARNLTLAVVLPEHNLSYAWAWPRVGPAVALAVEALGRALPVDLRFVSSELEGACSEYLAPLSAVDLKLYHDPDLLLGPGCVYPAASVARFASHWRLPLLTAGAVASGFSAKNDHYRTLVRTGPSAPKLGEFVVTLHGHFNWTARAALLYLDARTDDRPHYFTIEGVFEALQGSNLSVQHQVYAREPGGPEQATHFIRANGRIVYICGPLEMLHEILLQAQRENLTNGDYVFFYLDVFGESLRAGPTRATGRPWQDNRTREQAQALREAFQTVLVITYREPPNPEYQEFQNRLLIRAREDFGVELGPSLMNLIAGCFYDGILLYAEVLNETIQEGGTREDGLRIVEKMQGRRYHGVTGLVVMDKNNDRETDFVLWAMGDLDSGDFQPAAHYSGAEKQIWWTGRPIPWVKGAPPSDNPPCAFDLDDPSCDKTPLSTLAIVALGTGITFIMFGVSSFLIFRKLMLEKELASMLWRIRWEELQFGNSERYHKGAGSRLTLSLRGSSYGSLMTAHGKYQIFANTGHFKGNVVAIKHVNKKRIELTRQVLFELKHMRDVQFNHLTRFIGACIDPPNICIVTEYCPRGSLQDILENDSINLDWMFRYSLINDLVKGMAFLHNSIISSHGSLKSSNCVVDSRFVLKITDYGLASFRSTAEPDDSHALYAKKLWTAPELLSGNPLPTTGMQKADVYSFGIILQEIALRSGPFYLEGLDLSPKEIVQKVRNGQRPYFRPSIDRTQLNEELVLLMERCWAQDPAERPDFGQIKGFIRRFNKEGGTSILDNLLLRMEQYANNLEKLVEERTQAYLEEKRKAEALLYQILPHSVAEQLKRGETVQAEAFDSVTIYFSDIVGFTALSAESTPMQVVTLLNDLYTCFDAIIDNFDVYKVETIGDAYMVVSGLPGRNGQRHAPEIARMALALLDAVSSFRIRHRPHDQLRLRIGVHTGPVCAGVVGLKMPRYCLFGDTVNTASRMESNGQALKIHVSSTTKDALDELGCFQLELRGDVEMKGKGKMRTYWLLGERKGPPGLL
NPR1 activator: GC-A (human) enzyme activation; hit rate 0.14% among 370,000; P16066; activation, % at 10 µM; AID 1671463; HEK293 GC-A cells, cGMP TR-FRET, EC30 ANP; 0% at EC30 ANP, 100% saturating ANP; in the data active = activation above about 40%
Each line names hits and unclear results; the compound was inactive in the other large screens. This is a sample that favours compounds with a hit; in the whole collection about 1.8% have one here.

N#CCC[C@H]1CC[C@]2(CCCN(S(=O)(=O)c3ccccc3)C2)O1	none (no result: Exocytosis inh, Myeloid diff 2)
Cc1ccc2c(c1)CCCN2CC(=O)Nc1cc(S(=O)(=O)N2CCCC2)ccc1Cl	Myeloid diff 2 active
COC(=O)c1c(NC(=O)c2ccccc2N(C)S(=O)(=O)c2ccccc2)sc2c1CCCC2	Myeloid diff 2 active
COC(=O)COc1cc(OCC(=O)OC)c2c(-c3ccccc3)cc(=O)oc2c1	none
O=C(CN1CCCC1c1cccs1)Nc1cc(S(=O)(=O)N2CCCCC2)ccc1Cl (centres undefined)	none
CCC(=C(c1ccc(OC)cc1)c1ccc(OC)cc1)c1cn(CC(O)CN(CCO)CCO)c2ccccc12 (centres undefined)	Exocytosis inh 72
Cc1ccc2nc(-c3ccc(NC(=S)NCC(C)(C)CN(C)C)cc3)sc2c1	Exocytosis inh 56, Myeloid diff 2 inconclusive
OC(c1ccccc1)(c1ccccc1)C1CCN(CCCOc2cccc(F)c2)CC1	none (no result: Exocytosis inh, Myeloid diff 2)
CC(C)(C=O)C1=CC(=O)c2ccccc2C1=O	Exocytosis inh 91, Myeloid diff 2 inconclusive
OCC1CCCC(n2cnc3c(=S)nc[nH]c32)O1 (centres undefined)	Myeloid diff 2 active
COC(=O)C1CN(Cc2cn(Cc3ccc(OC)cc3)nn2)CCS(=O)(=O)N1Cc1ccc(Cl)cc1 (centres undefined)	none (no result: Exocytosis inh, Myeloid diff 2)
CC(C)NC1CCC(Nc2ccnc3cc(Cl)ccc23)CC1 (centres undefined)	Myeloid diff 2 active
Cc1ccc(Cl)cc1N1CCN(C(=O)c2cc3c(=O)n(C)c4ccccc4c3n2C)CC1	Myeloid diff 2 active
CC(=O)c1ccc(OCC(O)CN(C)CCOc2ccc(Br)cc2)cc1 (centres undefined)	Myeloid diff 2 active
CC(=O)c1ccc(NC(=O)CSc2nc(C3CC3)nc3ccccc23)cc1	none
CN(CCC(=O)c1ccccc1)CCC(=O)c1ccccc1	NPR1 activator 63
COc1ccccc1CNc1ccc2c(c1)CCC2	Myeloid diff 2 active
Cn1c(SCc2cccc([N+](=O)[O-])c2)nc2ccccc2c1=O	none
COc1ccc2c(c1)CC/C(=C/c1ccncc1)C2=O	Myeloid diff 2 active (no result: GC-B act, NPR1 activator)
CN(CCO)c1cc(Sc2nc3ccccc3s2)c2nonc2c1[N+](=O)[O-]	Exocytosis inh 56
COc1ccc(CCNc2nc3ccccc3n3cnnc23)cc1OC	none
COc1ccc(NC(=O)CSc2nc(O)cc(=O)n2-c2ccc(OC)cc2)cc1	Myeloid diff 2 active
O=C(NN=C1CCC(c2ccccc2)CC1)c1cc2c(s1)CCCC2 (centres undefined)	none
Cc1cccc2c(=O)n3c(cc12)-c1[nH]c2ccccc2c1CC3	GC-B act 35
Cc1ccc(CNc2nc(C)nc3sc4c(c23)CCC4)cc1	GC-B act 45, NPR1 activator 40
O=C(c1ccc(COc2ccc(F)cc2)o1)n1cccn1	NPR1 activator 45
NC(N)=NCCCS(=O)(=O)Nc1ccc(Nc2c3ccccc3nc3cc([N+](=O)[O-])ccc23)cc1	none (no result: Myeloid diff 2)
CCOc1cc(/C=N\Nc2ncc(F)c(N3CCOCC3)n2)ccc1Oc1nc(Cl)ncc1F	Exocytosis inh 82.7
O=C(COC(=O)c1c(F)cccc1F)NC(=O)NCc1ccccc1	none
N=C1S/C(=C\c2ccccc2F)C(=O)N1c1ccc(F)cc1	none
C[C@H]1CN([C@@H](C)CO)C(=O)CCCn2cc(nn2)CO[C@@H]1CN(C)C(=O)Nc1ccccc1F	none
COc1ccc(S(=O)(=O)N(C)C[C@H]2Oc3ncc(C#CC4(O)CCCC4)cc3C(=O)N([C@@H](C)CO)C[C@@H]2C)cc1	none
COC(=O)c1ccc(/C=C2\SC(=S)N(CCCC(=O)NCCCN3CCOCC3)C2=O)cc1	Exocytosis inh 78
COC(=O)[C@]12C[C@H](CC(=O)N3CCN(C(=O)c4ccco4)CC3)C(=O)N(Cc3ccco3)C1=C[C@H](C1CCCC1)O[C@@H]2C	none (no result: Exocytosis inh, Myeloid diff 2)
Cc1ccc(C)c(SCC(=O)NC(=O)NC2CCCC2)c1	none
CCOC(=O)COc1ccc(/C=C2\NC(=S)N(CC)C2=O)cc1	GC-B act 50.6, NPR1 activator 43.8
CCN(CC)c1ccc(C=Nn2c(-c3ccc(F)cc3)n[nH]c2=S)c(O)c1	none (no result: Exocytosis inh, Myeloid diff 2)
CC(=O)OCCCNc1cc(Sc2ccc(Cl)cc2)c2nonc2c1[N+](=O)[O-]	Exocytosis inh 63.8, Myeloid diff 2 inconclusive
Cc1nn(Cc2ccc(F)cc2)c2sc(C(=O)Nc3ccc(N4CCOCC4)cc3N3CCOCC3)cc12	GC-B act 40
CCC(C)NCC(=O)Nc1ccc(-c2nc3cc(NC(=O)CNC(C)CC)ccc3o2)cc1 (centres undefined)	Myeloid diff 2 active
COCOCCn1cc(CN2CCS(=O)(=O)N(Cc3ccc(-c4ccc(Cl)cc4)cc3)C(C)C2=O)nn1 (centres undefined)	NPR1 activator 49
CN(C)CCC(=O)c1ccc(Cl)cc1	NPR1 activator 62
CCCCCc1ccc(-c2ccc(/C=C/C(N)=O)cc2)nc1	Myeloid diff 2 active
COc1ccccc1N1CCN(S(=O)(=O)c2ccc3c(c2)CCC(=O)N3)CC1	none (no result: Exocytosis inh, Myeloid diff 2)
C[C@@H]1CCN(C2CC2)S(=O)(=O)c2ccc(N3CCC[C@H]3CO)cc2O1	none (no result: Exocytosis inh, Myeloid diff 2)
COc1cc(-c2nc3cc(C)ccn3c2NC2CCCCC2)ccc1-c1ccc(C(C)=O)cc1	Myeloid diff 2 active
CCOC(=O)CC[C@@]1(C(=O)OCC)C[C@@H](CC(=O)N2CCN(C(=O)c3ccco3)CC2)C(=O)N2CCCC=C21	none (no result: Exocytosis inh, Myeloid diff 2)
CC1(C)OC1COc1c2ccoc2cc2oc(=O)ccc12 (centres undefined)	Exocytosis inh 80
C[C@@H]1CN([C@H](C)CO)C(=O)CCCn2cc(nn2)CO[C@H]1CN(C)C(=O)Nc1cccc(F)c1	none
Clc1ccc(CN2CCN(c3ncc(Cc4ccccc4)cn3)CC2)c(Cl)c1	none (no result: Exocytosis inh, Myeloid diff 2)
CCCCCc1ccc(-c2ccc(OC)cc2)nc1	none
Cc1cc2c(c(=O)o1)[C@@]1(C(=O)Nc3ccccc31)C1=C(CCCC1=O)O2	none (no result: Exocytosis inh, Myeloid diff 2)
CN(C)C(CNC(=O)c1ccc(C(=O)c2ccccc2)cc1)c1ccccc1 (centres undefined)	none
CCCSc1nc2c(c(=O)[nH]c(=O)n2C)n1CC(O)COc1ccccc1 (centres undefined)	none
COc1ccc(CNC2CCC23CCC(c2ccccc2)CC3)cc1OC (centres undefined)	none (no result: Exocytosis inh, Myeloid diff 2)
O=C(/C=C/c1ccc([N+](=O)[O-])cc1)c1ccccc(=O)c1O	Exocytosis inh 56 (no result: Myeloid diff 2)
C=CCNC(=S)Nc1c(C(=O)OC)[nH]c2cc(OC)ccc12	GC-B act 36
CCCC1=[N+](CC)CCn2c(C)ccc21	none
COc1cc(CNCCc2c[nH]c3ccccc23)ccc1OCc1ccccc1F	none
NC(=O)[C@@H]1CCCN1C(=O)[C@@H](Cc1ccccc1)NC(=O)[C@H]1O[C@@H](n2ccc(N)nc2=O)[C@H](O)[C@@H]1O	none (no result: Exocytosis inh, Myeloid diff 2)
CC1CCCCN1C(=O)c1ccc(S(=O)(=O)N2CCCCC2C)cc1 (centres undefined)	none
CC1CCCCC1N(C(=O)c1cc(C2CC2)on1)C1CCCCCC1 (centres undefined)	none (no result: Exocytosis inh, Myeloid diff 2)
COCCNC(=O)Nc1ccc2nc(-c3cccs3)c(-c3cccs3)nc2c1	none
Cc1ccccc1/C=N/Nc1nc2ccccc2[nH]1	none
